Several values for one entry are separate records, joined by “and”; a condition that tells them apart may be missing. Identical values can stand only once. Results filed as inconclusive are left out. Activity calls are given as the source filed them. The call rests on the fitted dose curve; in most records, active means well fitted curve in the direction sought with a large enough effect; inconclusive means small, poorly fitted or top-dose-only effect, or another doubt; inactive means no such curve, though single readings can be large; an effect the other way counts as inactive or inconclusive.
Experiments:
[1] = qHTS to identify inhibitors of the type 1 interferon - major histocompatibility complex class I in skeletal muscle: primary screen against the NCATS LOPAC collection (AID 1347405);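 further: lytic HiBiT luminescence reporting HLA-B protein level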; further: potency means the concentration at half of the fitted maximal effect
Summary of the method: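 Cells: C25cl48 human myoblasts, HiBiT-tagged HLA-B*08:01, stimulated with IFN-beta 4.0 ng/ml. Compounds are titrated 1:4.3 over 7 points from 46 uM final and incubated 24 hrs; endogenous MHC class I is quantified by HiBiT lytic luminescence.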

[2] = qHTS to identify inhibitors of the type 1 interferon - major histocompatibility complex class I in skeletal muscle: primary screen against the NCATS Pharmaceutical Collection (AID 1347407);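 further: luminescence of HiBiT knocked into endogenous HLA-B as interferon-induced MHC class I level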; further: potency means the concentration at half of the fitted maximal effect
Summary of the method: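 Immortalized human myoblasts (C25cl48) with HiBiT knocked into endogenous HLA-B*08:01 were stimulated with 4.0 ng/ml IFN-beta and treated with compounds ([…] top 46 uM) for 24 hrs at 37 C. HiBiT lytic luminescence read.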

[3] = qHTS for inhibitors of adenylyl cyclases using a fission yeast platform: a pilot screen against the NCATS LOPAC library (AID 1347410)
Summary of the method: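 S. pombe CHP2027 (AC9-GNAS-PDE4D2) carrying PKA-repressed fbp1-GFP, incubated 18 h at 30C in EMM with LOPAC compounds at up to 57 uM. GFP gain-of-signal read by laser scanning cytometry; DMSO negative control.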

[4] = qHTS to identify inhibitors of the type 1 interferon - major histocompatibility complex class I in skeletal muscle: primary screen against the NCATS Mechanism Interrogation Plate v5.0 (MIPE) Libary (AID 1347411); further: nearly all actives have a fitted effect of over 65% in size
Summary of the method: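 Cells were genome-edited human myoblasts carrying a HiBit tag on endogenous HLA-B. They were treated with IFN-beta (4.0 ng/ml) and titrated compounds (top 46 uM) for 24 hrs before lytic HiBiT detection.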

[5] = target: Protein phosphatase 1D (Homo sapiens) (UniProt O15297); assay: RapidFire Mass Spectrometry qHTS Assay for Modulators of WT P53-Induced Phosphatase 1 (WIP1) (AID 1347424);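 further: amount of dephosphorylated VEPPL-S-QETFS peptide product formed by WIP1; series mostly up to about 63 µM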
Protein phosphatase 1D (Homo sapiens), sequence (O15297 whole entry, looked up): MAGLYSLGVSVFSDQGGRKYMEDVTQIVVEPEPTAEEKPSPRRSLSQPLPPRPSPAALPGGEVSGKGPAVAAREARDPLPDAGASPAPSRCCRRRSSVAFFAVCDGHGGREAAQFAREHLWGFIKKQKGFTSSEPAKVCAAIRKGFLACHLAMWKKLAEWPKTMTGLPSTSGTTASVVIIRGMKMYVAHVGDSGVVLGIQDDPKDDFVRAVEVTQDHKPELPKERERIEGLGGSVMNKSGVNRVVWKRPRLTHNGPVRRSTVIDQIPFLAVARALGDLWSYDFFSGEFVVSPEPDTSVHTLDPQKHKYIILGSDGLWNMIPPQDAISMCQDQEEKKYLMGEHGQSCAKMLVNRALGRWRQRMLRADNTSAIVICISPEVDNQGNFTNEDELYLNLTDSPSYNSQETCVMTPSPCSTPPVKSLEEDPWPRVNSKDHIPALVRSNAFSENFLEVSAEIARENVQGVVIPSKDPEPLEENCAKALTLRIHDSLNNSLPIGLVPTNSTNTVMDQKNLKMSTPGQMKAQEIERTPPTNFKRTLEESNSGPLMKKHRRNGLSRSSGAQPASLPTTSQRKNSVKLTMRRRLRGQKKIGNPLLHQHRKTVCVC
Summary of the method: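 10 nM WIP1 + cpd, 1 h RT; + 2 uM VEPPL-pS-QETFS, 5 min RT; stop 0.5% formic acid; labelled product standard 1 uM; RapidFire MS. Buffer 50 mM Tris pH 7.5, 30 mM MgCl2, 1 mM TCEP.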

[6] = target: Protein phosphatase 1D (Homo sapiens) (UniProt O15297); assay: Rhodamine-PBP qHTS Assay for Modulators of WT P53-Induced Phosphatase 1 (WIP1) (AID 1347425)
Summary of the method: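 WIP1 (5 nM final) was preincubated with compound for 1 hour at room temperature. It then dephosphorylated 10 uM VEPPL-pS-QETFS peptide in Tris-HCl pH 7.5 with 30 mM MgCl2. Released Pi was detected by 10 uM Rh-PBP fluorescence (ex 525/em 598 nm) read at 1-min intervals for 11 min, as delta f1 - f0.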

[7] = Validation qHTS assay for inhibitors of Activation Induced Cytidine Deaminase (AID): UDG Counterscreen signal (AID 1347427)
Summary of the method: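 Counterscreen read of UDG activity (2 U/mL, 4/3x) in the FRET deamination format with AID (1 uM, 4/3x), DJC20/DJC23 substrates (250 nM, 4x), 4 h at room temperature. NaOH stop, fluorescence at 560 ex/665 em.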

[8] = target: Single-stranded DNA cytosine deaminase (Homo sapiens) (UniProt Q9GZX7); assay: Validation qHTS assay for inhibitors of Activation Induced Cytidine Deaminase (AID): AID signal (AID 1347429)
Single-stranded DNA cytosine deaminase (Homo sapiens), sequence (Q9GZX7 whole entry, looked up): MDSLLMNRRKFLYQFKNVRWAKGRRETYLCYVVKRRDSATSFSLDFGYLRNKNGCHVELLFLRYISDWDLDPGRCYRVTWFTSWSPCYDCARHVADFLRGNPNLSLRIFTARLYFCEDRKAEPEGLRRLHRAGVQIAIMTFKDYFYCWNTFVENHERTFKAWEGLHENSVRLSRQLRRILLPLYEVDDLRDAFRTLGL
Summary of the method: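 In this coupled qHTS, AID deaminates a FRET-labelled ssDNA substrate in the presence of UDG over 4 hr at room temperature. Compounds span up to 114 uM final.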

[9] = Primary qHTS for inhibitors of La Crosse Virus (LACV) - induced cell death in SH-SY5Y cells (AID 1508616);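 further: top concentration of the series differs between compounds; higher means more rescue of cells from virus-induced death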
Summary of the method: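 Readout was luminescence from ATPLite 1step added after a 6-day LACV infection (0.01 MOI) of SH-SY5Y cells that had received pin-transferred compound 24 hr after seeding.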

[10] = target: Calcium and integrin-binding protein 1 (Homo sapiens) (UniProt Q99828); assay: Validation qHTS for Identification of Calcium Integrin Binding protein 1 (CIB1) Competitor (AID 1508618); further: potency means the concentration at half of the fitted maximal effect
Calcium and integrin-binding protein 1 (Homo sapiens), sequence (Q99828 whole entry, looked up): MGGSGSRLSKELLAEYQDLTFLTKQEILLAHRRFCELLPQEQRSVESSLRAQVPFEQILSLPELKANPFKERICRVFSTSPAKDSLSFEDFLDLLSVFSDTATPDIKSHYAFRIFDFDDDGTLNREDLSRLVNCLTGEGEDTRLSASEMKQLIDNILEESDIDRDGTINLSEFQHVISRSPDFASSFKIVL
Summary of the method: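 Fluorescence polarization with 1 uM CIB1-GST and 100 nM FITC-alphaIIb peptide in HEPES pH 7.4, NaCl, 5 mM CaCl2, Tween20. Compounds at up to 114 uM final, preincubated with protein 15 min; read after 15 min more at RT.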

[11] = target: Calcium and integrin-binding protein 1 (Homo sapiens) (UniProt Q99828); assay: Primary qHTS for Identification of Calcium Integrin Binding Protein 1 (CIB1) Competitor (AID 1508620); further: potency means the concentration at half of the fitted maximal effect
Summary of the method: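 CIB1-GST (1 uM final) and compound incubated 15 min at room temperature before adding FITC-alphaIIb peptide tracer (100 nM final). Competition for binding read by fluorescence polarization (ex 480, em 540) after another 15 min at room temperature.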

[12] = Secretion counterscreen for inhibitors of the SERCaMP assay screened against the NCATS CANVASS Library (AID 1347390);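 further: light from luciferase secreted into medium read as a measure of general secretion; series mostly up to about 77 µM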
Summary of the method: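 SH-SY5Y cells with constitutively secreted GLuc reporter, 1000 cells/well, treated 20 h at 37C with compounds at 0.001 - 77 uM final; secreted luciferase read as luminescence after coelenterazine; Brefeldin A as positive control.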

[13] = qHTS for activators of Nrf2/ARE signaling pathway screened against the NCATS CANVASS Library (AID 1347391); further: nearly all actives have a fitted effect of over 60% in size
Summary of the method: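 Cells carrying an ARE-driven beta-lactamase reporter (HepG2 background) are dosed for 16 h, then stained with CCF4. Cell viability in the same wells is measured by CellTiter-Glo luminescence.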

[14] = qHTS for activators of dead-cell proteases activity screened against the NCATS CANVASS Library (AID 1347392);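 further: luminescence from protease leaking out of membrane-damaged cells cleaving impermeant substrate; rising signal means more cytotoxicity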
Summary of the method: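 Compounds are pin-transferred onto attached HepG2 cells, giving 11 final concentrations. After 5 h at 37C, AAF-aminoluciferin reagent is added and luminescence is recorded at room temperature.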

[15] = qHTS for inhibitors of ER calcium dysfunction: SERCaMP assay screened against the NCATS CANVASS Library (AID 1347393);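 further: series mostly up to about 77 µM; lower secreted reporter signal means inhibitor of ER calcium depletion; nearly all actives have a fitted effect of over 40% in size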
Summary of the method: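 Thapsigargin-induced ER calcium depletion drives GLuc-SERCaMP secretion from SH-SY5Y cells; compounds given 16 h beforehand were scored by lowered coelenterazine luminescence after 4 h challenge.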

[16] = Vero-766 cells viability qHTS against the NCATS CANVASS Library: Counterscreen for Zika virus inhibition assay (AID 1347394); further: series mostly up to about 46 µM; nearly all actives have a fitted effect of over 60% in size
Summary of the method: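 Vero 766 cells (1000/well), without Zika virus, were exposed to compounds for 72 h at 37C. Viability was measured by CellTiter Glo luminescence. Media-only wells served as 100% inhibition.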

[17] = qHTS for inhibitors of Wild type Zika virus screened against the NCATS CANVASS Library (AID 1347396);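 further: ATP luminescence of surviving cells so rescue from viral cell killing; series mostly up to about 46 µM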
Summary of the method: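 Vero 766 (African green monkey) cells, 1000 per well, attached overnight, then compounds were added in an 11-point series before wild-type Zika virus infection. After 72 h at 37C, cell viability was read as CellTiter Glo luminescence.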

[18] = Viability qHTS for inhibitors of the SERCaMP assay screened against the NCATS CANVASS Library (AID 1347400); further: series mostly up to about 92 µM; nearly all actives have a fitted effect of over 70% in size
Summary of the method: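 Cytotoxicity counter-screen: ATP content (CellTiter-Glo luminescence) of SH-SY5Y-GLuc SERCaMP MJH297 cells after 48 h at 37C with compounds in an 11-point qHTS series.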

[19] = Redox Reaction Profiling qHTS: Assay Interference Panel against the NCATS CANVASS Library (AID 1347401)
Summary of the method: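 Cell-free redox surrogate: 5 uM resazurin + 200 uM DTT, 50 mM HEPES pH 7.3/50 mM NaCl; cpds pinned, 11-pt qHTS; Ex525/Em598 read t0 and t=15 min, dark.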

Measured: Potency

CN(C)CCC=C1c2ccccc2C=Cc2ccccc21
inactive: [1] | [2] | [3] | [4] | [5] | [6] | [7] | [8] | [9] | [10] | [11]

COc1ccc2[nH]cc(CCNC(C)=O)c2c1
inactive: [12] | [13] | [14] | [15] | [16] | [17] | [18] | [19] | [1] | [2] | [3] | [4] | [5] | [6] | [7] | [8] | [9] | [10] | [11]

NC(CO)C(=O)NNCc1ccc(O)c(O)c1O (stereo not given)
inactive: [1] | [2] | [3] | [4] | [5] | [6] | [7] | [8] | [9] | [10] | [11]

NS(=O)(=O)c1cc2c(cc1Cl)NCNS2(=O)=O
inactive: [1] | [2] | [3] | [4] | [5] | [6] | [7] | [8] | [9] | [10] | [11]

NC(=O)NO
inactive: [1] | [2] | [3] | [4] | [5] | [6] | [7] | [8] | [9] | [10] | [11]

CNCCCC12CCC(c3ccccc31)c1ccccc12
inactive: [1] | [2] | [3] | [4] | [5] | [6] | [7] | [8] | [9] | [10] | [11]

Cc1cc(C(C)(C)C)c(O)c(C)c1CC1=NCCN1
inactive: [1] | [2] | [3] | [4] | [5] | [6] | [7] | [8] | [9] | [10] | [11]

CN1CCN(C2=Nc3cc(Cl)ccc3Nc3ccccc32)CC1
inactive: [1] | [2] | [3] | [4] | [5] | [6] | [7] | [8] | [9] | [10] | [11]

NCCc1cnc[nH]1
inactive: [1] | [2] | [3] | [4] | [5] | [6] | [7] | [8] | [9] | [10] | [11]

O=c1[nH]cc(F)c(=O)[nH]1
inactive: [1] | [2] | [3] | [4] | [5] | [6] | [7] | [8] | [9] | [10] | [11]

CN1C(C(=O)Nc2ccccn2)=C(O)c2ccccc2S1(=O)=O
inactive: [1] | [2] | [3] | [4] | [5] | [6] | [7] | [8] | [9] | [10] | [11]

N[C@@H](Cc1c[nH]c2ccc(O)cc12)C(=O)O
inactive: [1] | [2] | [3] | [4] | [5] | [6] | [7] | [8] | [9] | [10] | [11]

O=C(c1ccc(OCCN2CCCCC2)cc1)c1c(-c2ccc(O)cc2)sc2cc(O)ccc12
inactive: [1] | [2] | [3] | [4] | [5] | [6] | [7] | [8] | [9] | [10] | [11]

NCCCCCC(=O)O
inactive: [1] | [2] | [3] | [4] | [5] | [6] | [7] | [8] | [9] | [10] | [11]

CCc1cccc2c3c([nH]c12)C(CC)(CC(=O)O)OCC3 (stereo not given)
inactive: [1] | [2] | [3] | [5] | [6] | [7] | [8] | [9] | [10] | [11]

CN(Cc1cnc2nc(N)nc(N)c2n1)c1ccc(C(=O)N[C@@H](CCC(=O)O)C(=O)O)cc1
inactive: [1] | [2] | [3] | [4] | [5] | [6] | [7] | [8] | [9] | [11]

Nc1ccn([C@H]2CC[C@@H](CO)O2)c(=O)n1
inactive: [1] | [2] | [3] | [5] | [6] | [7] | [8] | [9] | [10] | [11]

CN1CCC(=C2c3ccccc3CC(=O)c3sccc32)CC1
inactive: [1] | [2] | [3] | [4] | [5] | [6] | [7] | [8] | [9] | [10] | [11]

CC(C)(C)C(=O)Oc1ccc(S(=O)(=O)Nc2ccccc2C(=O)NCC(=O)O)cc1
inactive: [1] | [2] | [3] | [4] | [5] | [6] | [9] | [10] | [11]

CC[C@@]1(O)C(=O)OCc2c1cc1n(c2=O)Cc2cc3c(CN(C)C)c(O)ccc3nc2-1
inactive: [3] | [5] | [6] | [9]
active: [1] 3.55 µM | [2] 10.5 µM | [10] 14.1 µM | [11] 28.2 µM and 24.1 µM and 31.6 µM

— PubChem BioAssay (NCATS)
